A selection: hits, their analogues and other compounds. The true share with any hit is near 12%.
HP1b chromo inh – HTS for Inhibitors of HP1-beta Chromodomain Interactions with Methylated Histone Tails; Potency, µM (highest dose often 114 µM), for inactives: top-dose activity change, negative = inhibition, usual class: inhibitors; AlphaScreen HP1-beta / biotin-H3K9me3 peptide binding; 390,000 compounds, 0.56% hits; Chromobox protein homolog 1 (Homo sapiens), P83916; further: nearly all actives have a fitted effect of over 70% in size
Target sequence (P83916 whole entry, looked up): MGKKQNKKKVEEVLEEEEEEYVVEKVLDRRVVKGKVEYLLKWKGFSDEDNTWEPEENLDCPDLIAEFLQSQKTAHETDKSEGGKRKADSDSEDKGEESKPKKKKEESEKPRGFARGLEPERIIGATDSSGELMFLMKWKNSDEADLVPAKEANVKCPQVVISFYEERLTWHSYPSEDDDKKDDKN
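AlphaScreen: HP1-beta (50 nM) preformed 30 min with biotin-H3(1-18)K9me3 peptide (50 nM) in PBS pH 7.4, 0.01% Tween-20. Compound added for 30 min at RT, then streptavidin donor/nickel chelate acceptor beads (10 ug/mL) for 30 min.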
BAZ2B block – qHTS Assay for Inhibitors of BAZ2B; AlphaScreen BAZ2B-H3K14Ac peptide displacement; Potency, µM (series often up to 114 µM), for inactives: at the highest dose activity change, negative = inhibition, actives largely listed as inhibitors; 360,000 compounds, 4.4% hits; further: on the % scale 0 is the no-effect control and ±100 the full control effect; nearly all actives have a fitted effect of over 60% in size
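BAZ2B (50 nM) with biotin-H3(5-23)K14Ac peptide (50 nM) in PBS pH 7.4, 0.01% Tween-20, preformed 30 min, then compound 30 min at room temperature; top concentration 110uM. AlphaScreen streptavidin donor/nickel chelate acceptor beads (10 ug/mL final), 20 min dark, signal read.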
G9a block – qHTS Assay for Inhibitors of Histone Lysine Methyltransferase G9a; Histone-lysine N-methyltransferase EHMT2 (Homo sapiens), Q96KQ7; G9a H3K9 monomethylation, AlphaScreen, 2 h; Potency, µM (highest dose often 102 µM), inactives show at the top dose activity, negative = inhibition, usual class: inhibitors; 350,000 compounds, 8.8% hits; further: on the % scale 0 is the no-effect control and ±100 the full control effect; nearly all actives have a fitted effect of over 75% in size
Target sequence (Q96KQ7 913-1193 limits assumed): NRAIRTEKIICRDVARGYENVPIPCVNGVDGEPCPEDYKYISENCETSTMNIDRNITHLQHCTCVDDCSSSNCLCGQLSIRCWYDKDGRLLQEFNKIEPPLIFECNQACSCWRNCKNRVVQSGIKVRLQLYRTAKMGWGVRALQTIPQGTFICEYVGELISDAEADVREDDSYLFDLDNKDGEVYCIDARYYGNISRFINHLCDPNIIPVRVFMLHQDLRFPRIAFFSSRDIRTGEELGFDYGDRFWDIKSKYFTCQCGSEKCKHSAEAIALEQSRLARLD
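Compounds were preincubated with 20 nM G9a for 15 min, after which biotinylated H3K9 peptide (500 nM) and SAM (20 uM) started a 2 h room-temperature reaction. Monomethylated product was quantified by antibody-based AlphaScreen chemiluminescence.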
L3MBTL1 block – qHTS Assay for the Inhibitors of L3MBTL1. Lethal(3)malignant brain tumor-like protein 1 (Homo sapiens), Q9Y468. AlphaScreen L3MBTL1–H3K9me1 peptide binding. Potency, µM (series often up to 57.1 µM), without a hit: top-dose activity, negative = inhibition, actives largely listed as inhibitors. 230,000 compounds, 0.66% hits; further: on the % scale 0 is the no-effect control and ±100 the full control effect; nearly all actives have a fitted effect of over 60% in size
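AlphaScreen assay: L3MBTL1 (50 nM final) was preincubated 30 min at room temperature with biotinylated H3(1-15)K9me1 peptide (75 nM final), then 30 min with library compounds; streptavidin donor and nickel chelate acceptor beads (10 ug/mL final) added, 30 min dark.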
Sfp inh – qHTS Assay for Inhibitors of Bacillus subtilis Sfp phosphopantetheinyl transferase (PPTase); 4'-phosphopantetheinyl transferase ffp (Bacillus subtilis), Q9F4F7; Biochemical Sfp PPTase activity, qHTS; Potency, µM, for the others: largest response in the series, negative = inhibition, hits mostly inhibitors; 310,000 compounds, 3.5% hits;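 further: the enzyme is Sfp with the accession as filed and its product quenches rhodamine fluorescence; 0% = enzyme reaction without inhibitor and -100% = no enzyme wells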
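After 15 min at room temperature with compound, 15 nM Sfp received 5 uM rhodamine-CoA plus 12.5 uM BHQ-2-ybbR (50 mM Hepes pH 7.6, 10 mM MgCl2). Rate came from the fluorescence difference over 30 min, ex 525/em 598 nm.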
JMJD2A Tudor inh – qHTS Assay for Inhibitors of JMJD2A-Tudor Domain. 390,000 compounds, 4.4% hits. Potency, µM (top dose mostly 114 µM), inactives show top-dose activity change, negative = inhibition, most hits filed as inhibitors. AlphaScreen JMJD2A-Tudor / H3K4me3 peptide binding. Lysine-specific demethylase 4A (Homo sapiens), O75164; further: on the % scale 0 is the no-effect control and ±100 the full control effect; nearly all actives have a fitted effect of over 50% in size
Starred values were filed as active, the others as inactive; ? = inconclusive; · = no result given; [ ] = dose if it differs, or a comment. The call rests on the fitted dose curve; in most records, active means well fitted curve in the direction sought with a large enough effect; inconclusive means small, poorly fitted or top-dose-only effect, or another doubt; inactive means no such curve, though single readings can be large; an effect the other way counts as inactive or inconclusive. Potency means the concentration at half of the fitted maximal effect.

SMILES | HP1b chromo inh | BAZ2B block | G9a block | L3MBTL1 block | Sfp inh | JMJD2A Tudor inh
CC1=[N+](C)c2c(ccc3cccnc23)C1(C)C | ? | 40µM* | 3.2µM* | ? | 11µM* | 25µM*
Cc1ccc(N2CCN(C(=O)c3cnc(N4CCCCC4)c4ccccc34)CC2)c(C)c1 | 18%[57 µM] | -4% | 7%[59 µM] | · | · | -5%
N#Cc1ccc(NS(=O)(=O)c2ccc3c(c2)CCC(=O)N3)cc1 | · | · | · | · | · | 79µM*
Cc1ccc(C2C(C#N)=C(N)Oc3n[nH]c(-c4cccs4)c32)s1 (stereo not drawn) | 10% | ? | 50µM* | 0% | 18% | -18%
O=C(CNCc1cccs1)Nc1ccc(N2CCCCCC2)cc1 | 25µM* | 22µM* | 8.9µM* | -19% | -59% | 22µM*
COCCn1c(SCC(=O)Nc2cc(Cl)ccc2OC)nc2c([nH]c3ccccc32)c1=O | 44%[57 µM] | 28% | 11%[59 µM] | · | · | -10%
CCN1C(=O)/C(=C2/C=CC=CN2C)OC1=S | -6% | -2% | 45µM* | -4% | -17% | -18%
C/C(=N\N=C1\NC(=O)CC(C(=O)O)S1)c1ccc(F)cc1 (stereo not drawn) | 32% | -21% | 0%[59 µM] | -3% | -10% | -20%
CCCCn1c(SCc2ccccc2C#N)nc2c(sc3ccccc32)c1=O | 30% | 6% | 16%[59 µM] | · | · | -14%
CCC(=O)NC(c1ccccc1)c1c(O)ccc2ccccc12 (stereo not drawn) | 15% | -4% | 5% | · | 6% | -29%
COc1ccccc1CCNC(=O)CCc1c(C)c2cc3c(C)coc3c(C)c2oc1=O | 48% | 3% | 1%[59 µM] | · | · | -8%
O=[N+]([O-])c1ccc2[nH]c3c(c2c1)CCCC3 | 3% | ? | 40µM* | · | 12% | ?
Cc1oc2ccc(O)c(CN3CCN(C)CC3)c2c1C(=O)Nc1ccccc1 | 17% | -13% | -22%[59 µM] | · | · | -14%
CCc1cc2c(SCC(=O)c3ccc(C)cc3)ncnc2s1 | -2% | 11% | 25%[59 µM] | 1% | 9% | -9%[11.4 µM]
CCOc1cc(/C=C2\COc3ccccc3C2=O)ccc1OCC(=O)N(C)C | -13% | ? | -19% | · | -21% | -32%
O=C1C(c2ccc(F)cc2)N(CCc2ccc(Cl)cc2)C(=O)CN1C1CCCCCC1 (stereo not drawn) | 40% | 4% | ? | · | · | -3%
O=C(O)c1ccc(-c2ccccc2Cl)o1 | 27% | -32% | ? | 5% | -7% | -24%
CCC(C)(C)NC(=O)c1cccc(NC(=O)C(C)C)c1 | -12% | 2% | · | 1% | 7% | 40µM*
Cc1ccc2[nH]cc(C(c3ccccc3)c3cccs3)c2c1 (stereo not drawn) | 16% | -30% | -6%[59 µM] | · | · | -26%
COc1ccccc1CNC(=O)C1CCCN(c2nnc(-n3c(C)ccc3C)s2)C1 (stereo not drawn) | 3% | -13% | 5%[59 µM] | · | · | -26%
CN(C)c1ccc(/C=N/n2c(C3CCCCC3)n[nH]c2=S)cc1 | ? | ? | 10µM* | · | -20% | 40µM*
C=CC[C@@H](CC(=O)NCCO)C(=O)NCCOC(=O)[C@@H](CC=C)Cc1ccc(F)cc1 | 14% | · | · | -4% | · | -8%
NC(=S)N/N=C\c1c2ccccc2cc2ccccc12 | 0% | -37% | 7.1µM* | -2% | -19% | -35%
COc1ccc2c(c1)CCc1sc(NC(=O)c3ccco3)nc1-2 | -16% | -34% | 40µM* | · | ? | -30%
CCCCn1c(NCc2ccccc2O)nc2ccccc21 | 30% | -1% | -19%[59 µM] | -14% | -2% | -4%
SMILES | HP1b chromo inh | BAZ2B block | G9a block | L3MBTL1 block | Sfp inh | JMJD2A Tudor inh
COCCn1nnnc1C(c1cc2cc(OC)c(OC)cc2[nH]c1=O)N1CCN(c2ccc(O)cc2)CC1 (stereo not drawn) | ? | 28µM* | · | 32% | ? | 56µM*
CCn1c(SCC(=O)NNC(=S)Nc2ccc(C)cc2)nnc1-c1ccc(Cl)cc1 | 19% | -1% | 10µM* | 3% | 9% | -22%
CN(C)c1ccc(C(=O)C(=O)c2ccccc2)cc1 | 5% | ? | ? | · | -1% | ?
Nc1ccc(Br)cc1Br | 30% | 1% | 14% | · | 20% | -3%
COC(=O)c1c(C(=O)OC)c2cccc3cc(-c4ccccc4)c4ccc1c4n32 | ? | 2.5µM* | ? | · | -6% | 8.9µM*
Cc1ccc2c(c1)C1(C(=O)N2)N2CCCC2C(C(=O)c2ccc3ccccc3c2)C12C(=O)Nc1ccccc12 (stereo not drawn) | ? | ? | ? | · | 10% | 50µM*
C/C(CCN1CCc2nc(-c3ccccc3)c(-c3ccccc3)cc2C1)=N\O[C@@H](C)c1cn([C@H](CO)Cc2ccccc2)nn1 | · | ? | 45µM* | -2% | 24% | ·
COc1cc(/C=N/NC(=O)NC23CC4CC(CC(C4)C2)C3)ccc1O | 1% | ? | 56µM* | · | -13% | -33%
COc1ccc(NC(=O)CN(C)C(=O)c2ccc(N3CCCCC3)c([N+](=O)[O-])c2)cc1 | -18% | ? | 50µM* | -18% | · | -34%
Cc1cc2nc(-c3ccc(SCC(=O)NC(C)C)nc3)[nH]c2cc1C | · | ? | -39% | -28% | -18% | ·
COc1ccc(CCNc2nc(-c3sc(C)nc3C)cs2)cc1OC | ? | 32µM* | 10µM* | · | 45µM* | 3.2µM*
O=C(c1cnn2c1NC(c1ccco1)CC2C(F)(F)F)N1CCN(c2cccc(Cl)c2)CC1 (stereo not drawn) | 20% | ? | 10µM* | -14% | -5% | -23%
CCc1ccc(OCCCC(=O)Nc2ccc(S(=O)(=O)Nc3cc(C)nc(C)n3)cc2)cc1 | 19% | -13% | ? | · | 16% | ?
O=CNC1c2ccccc2CCc2ccccc21 | 35% | · | · | · | · | -16%
COC(=O)C1=C(C)N(CCc2ccccc2)C(=O)C1 | 32% | 12% | ? | 0% | 6% | -6%
COc1ccc(-c2cc(C(=O)Nc3sc4c(c3C#N)CCCC4)c3ccccc3n2)cc1 | -10% | -11% | 15%[59 µM] | -14% | 9% | -29%
Cc1ccc(S(=O)(=O)N2CCN(C(=O)CN3CCN(c4ccc(O)cc4)CC3)CC2)cc1 | ? | · | · | · | · | 45µM*
CCOC(=O)c1ccc(Nc2c(OCC)c(=O)c2=O)cc1 | 16% | -39% | -47% | · | 9% | -26%

Assay outcomes: PubChem, National Center for Advancing Translational Sciences (NCATS)
